# Laboratory results reported in ChEMBL document CHEMBL1961873, “Compounds: GSK PKIS; Assays: Nanosyn kinase panel” (2012).
# Values joined by “and” are separate entries in the source; they are usually repeats but may differ in a detail not shown here. Identical values can stand only once.
# Assays:
# [1] = target: T1, Serine/threonine-protein kinase Nek9 (Homo sapiens) (UniProt Q8TD19); conditions: at 1 µM;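 note: each value is a mean percent inhibition of NEK9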
# T1 sequence (whole entry): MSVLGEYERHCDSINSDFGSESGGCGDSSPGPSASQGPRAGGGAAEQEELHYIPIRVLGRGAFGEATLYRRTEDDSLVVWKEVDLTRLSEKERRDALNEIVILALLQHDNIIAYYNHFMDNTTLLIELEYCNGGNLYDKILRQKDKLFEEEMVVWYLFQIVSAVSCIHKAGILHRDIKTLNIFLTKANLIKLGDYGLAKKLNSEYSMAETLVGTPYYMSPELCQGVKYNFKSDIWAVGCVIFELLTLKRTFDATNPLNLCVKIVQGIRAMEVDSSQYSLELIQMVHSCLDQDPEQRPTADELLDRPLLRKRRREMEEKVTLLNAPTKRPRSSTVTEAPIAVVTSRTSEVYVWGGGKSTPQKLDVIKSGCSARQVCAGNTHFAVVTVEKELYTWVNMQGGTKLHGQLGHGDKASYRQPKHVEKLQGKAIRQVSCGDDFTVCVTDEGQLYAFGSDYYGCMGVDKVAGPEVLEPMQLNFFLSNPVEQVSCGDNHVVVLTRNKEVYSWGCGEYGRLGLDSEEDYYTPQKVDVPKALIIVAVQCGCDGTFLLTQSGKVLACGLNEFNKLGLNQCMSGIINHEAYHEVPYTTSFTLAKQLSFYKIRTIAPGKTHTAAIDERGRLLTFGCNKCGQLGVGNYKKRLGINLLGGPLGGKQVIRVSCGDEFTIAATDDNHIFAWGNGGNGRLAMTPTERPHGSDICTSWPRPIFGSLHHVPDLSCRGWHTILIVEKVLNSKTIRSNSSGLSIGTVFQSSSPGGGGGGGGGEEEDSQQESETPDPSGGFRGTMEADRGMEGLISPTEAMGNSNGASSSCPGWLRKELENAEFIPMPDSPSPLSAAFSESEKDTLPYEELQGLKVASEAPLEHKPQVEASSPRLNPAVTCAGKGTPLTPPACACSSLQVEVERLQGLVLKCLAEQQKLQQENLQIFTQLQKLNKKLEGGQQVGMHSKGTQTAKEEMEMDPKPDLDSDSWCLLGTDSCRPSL
# [2] = target: Serine/threonine-protein kinase PLK1 (Homo sapiens) (UniProt P53350); conditions: at 0.1 µM
# [3] = target: Serine/threonine-protein kinase PLK1 (Homo sapiens) (UniProt P53350); conditions: at 1 µM
# [4] = target: T2, Dual specificity protein kinase TTK (Homo sapiens) (UniProt P33981); conditions: at 0.1 µM
# T2 sequence (whole entry): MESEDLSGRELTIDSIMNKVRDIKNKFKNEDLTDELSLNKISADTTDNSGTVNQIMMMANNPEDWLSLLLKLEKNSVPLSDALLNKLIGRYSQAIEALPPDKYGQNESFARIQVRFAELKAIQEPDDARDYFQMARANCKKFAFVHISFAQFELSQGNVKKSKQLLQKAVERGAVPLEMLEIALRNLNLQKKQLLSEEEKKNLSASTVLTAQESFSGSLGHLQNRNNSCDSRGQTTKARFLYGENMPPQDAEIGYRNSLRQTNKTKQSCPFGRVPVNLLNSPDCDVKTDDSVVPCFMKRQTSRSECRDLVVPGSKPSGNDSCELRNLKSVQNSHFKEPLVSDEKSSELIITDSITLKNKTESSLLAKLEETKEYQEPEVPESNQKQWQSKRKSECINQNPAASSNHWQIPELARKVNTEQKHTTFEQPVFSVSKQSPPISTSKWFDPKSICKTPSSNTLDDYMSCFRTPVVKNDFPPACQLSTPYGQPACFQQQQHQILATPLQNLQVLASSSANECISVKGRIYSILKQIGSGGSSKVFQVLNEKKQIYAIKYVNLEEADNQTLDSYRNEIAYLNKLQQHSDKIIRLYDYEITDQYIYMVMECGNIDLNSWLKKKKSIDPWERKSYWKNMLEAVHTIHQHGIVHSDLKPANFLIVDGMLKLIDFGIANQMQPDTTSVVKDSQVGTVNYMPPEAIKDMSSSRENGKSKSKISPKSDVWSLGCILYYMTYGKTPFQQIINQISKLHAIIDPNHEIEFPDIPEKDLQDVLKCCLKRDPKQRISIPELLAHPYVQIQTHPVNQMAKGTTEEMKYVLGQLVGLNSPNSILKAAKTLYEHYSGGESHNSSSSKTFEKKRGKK
# [5] = test system: T3, Receptor-type tyrosine-protein kinase FLT3 (Homo sapiens), P36888 [D835Y]; conditions: at 1 µM
# T3 sequence (whole entry): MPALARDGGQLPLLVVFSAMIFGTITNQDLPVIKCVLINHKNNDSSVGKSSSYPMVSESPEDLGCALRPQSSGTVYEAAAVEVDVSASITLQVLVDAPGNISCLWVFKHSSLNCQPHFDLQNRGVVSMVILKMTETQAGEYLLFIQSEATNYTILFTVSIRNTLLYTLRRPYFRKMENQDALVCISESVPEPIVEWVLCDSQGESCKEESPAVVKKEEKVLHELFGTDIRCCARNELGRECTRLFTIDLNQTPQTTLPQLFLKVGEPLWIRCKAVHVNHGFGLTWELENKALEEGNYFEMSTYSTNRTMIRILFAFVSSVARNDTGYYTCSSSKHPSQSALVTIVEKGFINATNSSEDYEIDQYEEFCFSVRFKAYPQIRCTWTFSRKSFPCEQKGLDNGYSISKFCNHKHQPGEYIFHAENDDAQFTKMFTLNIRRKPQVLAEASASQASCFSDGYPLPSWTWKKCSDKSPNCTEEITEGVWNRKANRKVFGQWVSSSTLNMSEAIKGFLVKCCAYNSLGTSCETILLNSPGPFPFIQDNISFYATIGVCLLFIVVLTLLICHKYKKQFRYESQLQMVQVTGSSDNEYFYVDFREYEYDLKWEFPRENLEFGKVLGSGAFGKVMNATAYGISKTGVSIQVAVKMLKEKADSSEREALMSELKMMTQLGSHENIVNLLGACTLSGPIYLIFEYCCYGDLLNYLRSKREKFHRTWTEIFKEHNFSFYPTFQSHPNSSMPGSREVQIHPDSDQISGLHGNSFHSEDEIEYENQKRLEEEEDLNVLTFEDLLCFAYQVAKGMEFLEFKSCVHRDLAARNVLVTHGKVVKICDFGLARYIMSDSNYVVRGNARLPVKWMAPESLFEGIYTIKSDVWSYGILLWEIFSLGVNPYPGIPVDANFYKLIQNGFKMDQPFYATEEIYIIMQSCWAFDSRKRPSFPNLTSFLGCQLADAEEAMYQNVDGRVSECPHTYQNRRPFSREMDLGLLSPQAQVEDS
# [6] = target: Vascular endothelial growth factor receptor 3 (Homo sapiens) (UniProt P35916); conditions: at 0.1 µM
# [7] = target: Vascular endothelial growth factor receptor 3 (Homo sapiens) (UniProt P35916); conditions: at 1 µM
# [8] = target: Macrophage colony-stimulating factor 1 receptor (Homo sapiens) (UniProt P07333); conditions: at 0.1 µM
# [9] = target: Macrophage colony-stimulating factor 1 receptor (Homo sapiens) (UniProt P07333); conditions: at 1 µM
# [10] = target: Tyrosine-protein kinase Fyn (Homo sapiens) (UniProt P06241); conditions: at 0.1 µM
# [11] = target: Tyrosine-protein kinase Fyn (Homo sapiens) (UniProt P06241); conditions: at 1 µM
# [12] = target: Tyrosine-protein kinase HCK (Homo sapiens) (UniProt P08631); conditions: at 0.1 µM
# [13] = target: Tyrosine-protein kinase HCK (Homo sapiens) (UniProt P08631); conditions: at 1 µM
# [14] = target: Insulin-like growth factor 1 receptor (Homo sapiens) (UniProt P08069); conditions: at 0.1 µM
# [15] = target: Insulin-like growth factor 1 receptor (Homo sapiens) (UniProt P08069); conditions: at 1 µM
# [16] = target: Insulin receptor (Homo sapiens) (UniProt P06213); conditions: at 0.1 µM
# [17] = target: Insulin receptor (Homo sapiens) (UniProt P06213); conditions: at 1 µM
# [18] = target: Insulin receptor-related protein (Homo sapiens) (UniProt P14616); conditions: at 0.1 µM
# [19] = target: Insulin receptor-related protein (Homo sapiens) (UniProt P14616); conditions: at 1 µM
# [20] = target: T4, Tyrosine-protein kinase ITK/TSK (Homo sapiens) (UniProt Q08881); conditions: at 0.1 µM;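 note: mean percent inhibition of ITK from the GSK PKIS screen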
# T4 sequence (whole entry): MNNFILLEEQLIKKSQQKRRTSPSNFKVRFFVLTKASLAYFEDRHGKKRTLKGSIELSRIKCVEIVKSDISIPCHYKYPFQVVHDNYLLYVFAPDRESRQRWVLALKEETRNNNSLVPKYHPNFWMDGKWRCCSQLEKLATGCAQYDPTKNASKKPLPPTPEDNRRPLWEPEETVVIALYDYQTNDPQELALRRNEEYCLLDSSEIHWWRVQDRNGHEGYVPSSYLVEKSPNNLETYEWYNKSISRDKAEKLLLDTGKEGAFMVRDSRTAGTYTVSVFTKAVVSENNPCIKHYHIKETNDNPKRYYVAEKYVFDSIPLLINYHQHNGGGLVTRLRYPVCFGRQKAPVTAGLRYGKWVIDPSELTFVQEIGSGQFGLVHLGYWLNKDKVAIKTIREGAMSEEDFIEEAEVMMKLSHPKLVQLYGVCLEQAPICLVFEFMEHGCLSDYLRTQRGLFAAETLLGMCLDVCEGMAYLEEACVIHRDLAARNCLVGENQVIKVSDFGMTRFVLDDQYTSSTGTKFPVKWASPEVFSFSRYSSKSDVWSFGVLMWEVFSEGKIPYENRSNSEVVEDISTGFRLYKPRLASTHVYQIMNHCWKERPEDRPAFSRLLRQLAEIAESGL
# Serine/threonine-protein kinase PLK1 (Homo sapiens), sequence (P53350 whole entry): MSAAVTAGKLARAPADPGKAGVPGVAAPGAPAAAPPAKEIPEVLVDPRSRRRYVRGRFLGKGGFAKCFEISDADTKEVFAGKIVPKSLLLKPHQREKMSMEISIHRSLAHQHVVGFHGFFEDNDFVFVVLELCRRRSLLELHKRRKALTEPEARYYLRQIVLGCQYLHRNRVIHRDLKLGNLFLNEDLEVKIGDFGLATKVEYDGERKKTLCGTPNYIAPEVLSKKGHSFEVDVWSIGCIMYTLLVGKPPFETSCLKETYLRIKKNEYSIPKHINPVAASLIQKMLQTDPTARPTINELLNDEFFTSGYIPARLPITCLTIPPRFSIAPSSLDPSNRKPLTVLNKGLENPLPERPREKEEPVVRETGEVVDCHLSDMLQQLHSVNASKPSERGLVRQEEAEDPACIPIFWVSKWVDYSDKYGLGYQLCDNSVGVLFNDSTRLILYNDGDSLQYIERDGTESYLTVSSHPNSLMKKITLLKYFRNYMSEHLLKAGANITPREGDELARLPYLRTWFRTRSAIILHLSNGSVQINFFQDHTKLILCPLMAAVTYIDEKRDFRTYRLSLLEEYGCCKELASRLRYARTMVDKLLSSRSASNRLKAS
# Tyrosine-protein kinase HCK (Homo sapiens), sequence (P08631 2-526 limits assumed): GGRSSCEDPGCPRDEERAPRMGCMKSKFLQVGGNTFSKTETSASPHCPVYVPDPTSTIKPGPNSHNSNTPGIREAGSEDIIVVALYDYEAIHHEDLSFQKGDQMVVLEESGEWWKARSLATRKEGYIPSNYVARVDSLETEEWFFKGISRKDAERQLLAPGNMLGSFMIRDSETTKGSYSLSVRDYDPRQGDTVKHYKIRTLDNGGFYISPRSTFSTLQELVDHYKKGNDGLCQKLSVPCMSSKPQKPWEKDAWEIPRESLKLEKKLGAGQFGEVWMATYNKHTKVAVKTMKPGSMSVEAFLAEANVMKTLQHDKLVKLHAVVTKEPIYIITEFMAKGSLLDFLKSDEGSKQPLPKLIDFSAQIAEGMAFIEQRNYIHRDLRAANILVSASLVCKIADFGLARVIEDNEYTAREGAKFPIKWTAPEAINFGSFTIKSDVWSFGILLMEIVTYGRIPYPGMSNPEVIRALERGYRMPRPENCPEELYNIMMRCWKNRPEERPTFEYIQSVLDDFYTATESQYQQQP
# Macrophage colony-stimulating factor 1 receptor (Homo sapiens), sequence (P07333 whole entry): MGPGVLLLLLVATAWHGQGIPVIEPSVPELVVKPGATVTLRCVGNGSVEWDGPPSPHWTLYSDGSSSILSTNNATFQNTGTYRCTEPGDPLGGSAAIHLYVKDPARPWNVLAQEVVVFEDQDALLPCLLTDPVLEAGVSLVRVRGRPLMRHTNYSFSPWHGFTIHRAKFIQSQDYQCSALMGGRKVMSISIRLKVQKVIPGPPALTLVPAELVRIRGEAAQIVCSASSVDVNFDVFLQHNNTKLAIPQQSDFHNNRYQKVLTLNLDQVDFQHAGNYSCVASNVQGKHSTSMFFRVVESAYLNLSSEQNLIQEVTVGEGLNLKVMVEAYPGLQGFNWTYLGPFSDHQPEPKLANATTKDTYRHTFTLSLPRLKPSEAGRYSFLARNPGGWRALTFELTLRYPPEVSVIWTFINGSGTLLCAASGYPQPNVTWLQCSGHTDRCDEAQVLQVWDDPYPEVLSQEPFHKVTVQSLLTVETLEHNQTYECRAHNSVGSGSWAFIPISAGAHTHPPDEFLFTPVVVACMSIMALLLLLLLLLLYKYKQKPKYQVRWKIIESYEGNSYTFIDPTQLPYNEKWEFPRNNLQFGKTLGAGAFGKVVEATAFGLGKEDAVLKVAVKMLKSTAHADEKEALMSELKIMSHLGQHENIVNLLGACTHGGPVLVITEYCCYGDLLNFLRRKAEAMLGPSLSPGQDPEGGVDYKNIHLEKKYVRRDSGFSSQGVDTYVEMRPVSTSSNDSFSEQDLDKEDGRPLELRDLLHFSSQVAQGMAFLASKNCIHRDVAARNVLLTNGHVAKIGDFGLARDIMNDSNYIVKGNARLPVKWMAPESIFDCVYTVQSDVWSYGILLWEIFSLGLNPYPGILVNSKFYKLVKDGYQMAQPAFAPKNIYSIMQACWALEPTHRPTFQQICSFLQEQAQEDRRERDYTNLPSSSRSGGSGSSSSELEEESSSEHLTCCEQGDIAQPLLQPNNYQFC
# Insulin receptor-related protein (Homo sapiens), sequence (P14616 27-742 limits assumed): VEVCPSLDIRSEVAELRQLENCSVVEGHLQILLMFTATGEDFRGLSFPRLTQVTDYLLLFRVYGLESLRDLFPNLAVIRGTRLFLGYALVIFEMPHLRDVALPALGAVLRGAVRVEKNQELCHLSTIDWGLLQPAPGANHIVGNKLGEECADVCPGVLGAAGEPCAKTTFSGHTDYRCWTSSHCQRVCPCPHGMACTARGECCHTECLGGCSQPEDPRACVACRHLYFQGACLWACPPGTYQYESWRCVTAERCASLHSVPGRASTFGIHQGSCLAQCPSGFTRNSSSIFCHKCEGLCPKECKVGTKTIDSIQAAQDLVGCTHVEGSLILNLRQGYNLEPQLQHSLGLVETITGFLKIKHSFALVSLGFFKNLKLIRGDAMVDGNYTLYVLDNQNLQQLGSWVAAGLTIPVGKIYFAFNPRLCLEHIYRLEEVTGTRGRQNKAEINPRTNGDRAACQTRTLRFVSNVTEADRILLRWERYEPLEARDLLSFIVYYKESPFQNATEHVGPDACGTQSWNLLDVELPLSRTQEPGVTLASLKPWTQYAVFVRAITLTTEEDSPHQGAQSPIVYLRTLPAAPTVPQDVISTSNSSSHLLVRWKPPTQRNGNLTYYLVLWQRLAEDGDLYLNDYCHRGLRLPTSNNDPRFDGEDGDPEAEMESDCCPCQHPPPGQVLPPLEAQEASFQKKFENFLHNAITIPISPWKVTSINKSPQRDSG
# Insulin receptor-related protein (Homo sapiens), sequence (P14616 747-1297 limits assumed): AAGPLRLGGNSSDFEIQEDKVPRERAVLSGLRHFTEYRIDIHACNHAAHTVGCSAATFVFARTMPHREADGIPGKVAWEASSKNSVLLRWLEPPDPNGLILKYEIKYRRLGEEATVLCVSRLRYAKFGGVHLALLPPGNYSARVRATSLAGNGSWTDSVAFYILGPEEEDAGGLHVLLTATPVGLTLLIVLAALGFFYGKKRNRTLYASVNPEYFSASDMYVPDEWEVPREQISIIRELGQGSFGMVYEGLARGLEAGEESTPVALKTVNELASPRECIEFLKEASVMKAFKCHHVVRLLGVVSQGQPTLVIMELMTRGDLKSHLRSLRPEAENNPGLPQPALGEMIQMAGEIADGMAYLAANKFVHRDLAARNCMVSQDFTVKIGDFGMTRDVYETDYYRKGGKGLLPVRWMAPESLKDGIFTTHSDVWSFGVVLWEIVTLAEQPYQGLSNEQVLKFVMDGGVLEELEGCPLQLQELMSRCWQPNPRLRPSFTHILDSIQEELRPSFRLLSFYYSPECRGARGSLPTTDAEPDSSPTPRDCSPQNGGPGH
# Vascular endothelial growth factor receptor 3 (Homo sapiens), sequence (P35916 whole entry): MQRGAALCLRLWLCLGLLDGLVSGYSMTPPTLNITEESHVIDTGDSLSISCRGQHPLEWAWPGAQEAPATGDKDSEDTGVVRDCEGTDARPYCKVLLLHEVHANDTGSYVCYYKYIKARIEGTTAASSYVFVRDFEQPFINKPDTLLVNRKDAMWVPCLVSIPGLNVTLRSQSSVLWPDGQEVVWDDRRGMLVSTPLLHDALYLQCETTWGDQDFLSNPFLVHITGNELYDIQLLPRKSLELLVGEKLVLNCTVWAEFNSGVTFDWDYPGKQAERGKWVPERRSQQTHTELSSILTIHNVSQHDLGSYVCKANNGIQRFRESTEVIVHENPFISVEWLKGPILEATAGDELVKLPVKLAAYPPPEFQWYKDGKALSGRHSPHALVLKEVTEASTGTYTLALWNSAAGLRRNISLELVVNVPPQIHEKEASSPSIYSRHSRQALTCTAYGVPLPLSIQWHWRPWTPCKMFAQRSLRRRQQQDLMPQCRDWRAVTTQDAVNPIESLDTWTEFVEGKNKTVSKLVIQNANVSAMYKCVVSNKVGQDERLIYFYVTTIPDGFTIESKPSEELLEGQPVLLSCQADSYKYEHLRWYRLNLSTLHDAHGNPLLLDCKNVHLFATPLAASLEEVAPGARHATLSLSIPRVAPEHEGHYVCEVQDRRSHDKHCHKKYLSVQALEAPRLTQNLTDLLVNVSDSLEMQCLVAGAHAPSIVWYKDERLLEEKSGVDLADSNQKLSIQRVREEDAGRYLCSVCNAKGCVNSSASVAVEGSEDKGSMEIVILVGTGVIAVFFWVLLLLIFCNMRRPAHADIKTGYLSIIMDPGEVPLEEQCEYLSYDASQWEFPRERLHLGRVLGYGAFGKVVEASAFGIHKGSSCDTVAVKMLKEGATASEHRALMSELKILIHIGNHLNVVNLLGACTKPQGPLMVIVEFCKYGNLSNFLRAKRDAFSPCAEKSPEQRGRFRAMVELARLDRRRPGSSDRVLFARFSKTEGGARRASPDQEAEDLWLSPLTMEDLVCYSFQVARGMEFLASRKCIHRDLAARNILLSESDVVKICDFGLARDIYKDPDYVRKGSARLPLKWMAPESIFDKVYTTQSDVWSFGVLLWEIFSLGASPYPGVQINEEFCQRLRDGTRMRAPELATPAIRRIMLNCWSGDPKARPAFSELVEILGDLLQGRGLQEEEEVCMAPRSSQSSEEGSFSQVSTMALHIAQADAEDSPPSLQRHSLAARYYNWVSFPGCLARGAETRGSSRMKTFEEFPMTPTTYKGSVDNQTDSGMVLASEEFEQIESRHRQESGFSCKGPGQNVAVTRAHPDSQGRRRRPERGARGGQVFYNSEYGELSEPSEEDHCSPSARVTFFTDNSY
SMILES,inhibition [1],inhibition [2],inhibition [3],inhibition [4],inhibition [5],inhibition [6],inhibition [7],inhibition [8],inhibition [9],inhibition [10],inhibition [11],inhibition [12],inhibition [13],inhibition [14],inhibition [15],inhibition [16],inhibition [17],inhibition [18],inhibition [19],inhibition [20]
Cc1ccc(-c2cc3c(NC(=O)C4CC4)ncnc3o2)cc1,4.87%,3.28%,2.79%,6.01%,3.4%,3.84%,9.25%,20.6%,66.9%,6.5%,5.49%,7.39%,21.8%,5.44%,5.98%,5.37%,5.18%,5.59%,2.34%,1.76%
CCOc1ccc2c(-c3ccnc(Nc4cc(OC)cc(C(F)(F)F)c4)n3)cnn2n1,7.2%,0.53%,1.68%,-0.36%,17%,15.8%,22.8%,2.34%,17.2%,3.33%,13.1%,3.74%,4.95%,8.6%,7.42%,-0.85%,1.65%,-0.39%,0.03%,0.24%
Cc1c2ccc(N(C)c3ccnc(Nc4cccc(S(N)(=O)=O)c4)n3)cc2nn1C,6.19%,3.29%,3.99%,8.91%,13.8%,58.8%,93.8%,78.4%,91.7%,13.8%,60.5%,31.2%,73.8%,-4.22%,13.1%,7.68%,18.7%,2.78%,2.81%,-1.73%
O=C1Nc2ccccc2/C1=C1\CCc2cc(O)ccc21,8.07%,4.12%,4.17%,12.1%,70.6%,7.22%,24.6%,17.3%,59.6%,5.55%,7.65%,6.34%,14.6%,4.61%,12.5%,7.96%,23%,3.81%,2.83%,3.68%
O=C(O[C@H]1CN[C@H](C#Cc2cc3ncnc(Nc4ccc5c(cnn5Cc5ccccc5)c4)c3s2)C1)N1CCOCC1,-0.45%,-1.27%,1.79%,5.51%,2.81%,1.1%,1.5%,-6.02%,4.04%,1.79%,8.19%,-0.73%,3.3%,-2.85%,-0.43%,2.89%,1.79%,-1.64%,-2.28%,-1.11%
OCCCNc1nccc(-c2c(-c3ccc(F)cc3)nn3cc(C(F)(F)F)ccc23)n1,0.58%,3.57%,1.96%,3.55%,1.7%,-2.7%,2.54%,1.88%,6.34%,0.07%,4.88%,5.52%,5.92%,1.8%,1.03%,0.28%,3.33%,3.08%,1.53%,1.09%
CC1=C(C(=O)Nc2ccc3[nH]nc(C)c3c2)C(c2ccc(C(F)(F)F)cc2)CC(=O)N1 (stereo not given),-5.55%,3.32%,0.85%,4.14%,5.4%,5.85%,2.72%,1.56%,2.04%,2.88%,2.72%,4.64%,9.34%,2.37%,3.78%,0.03%,1.72%,2.64%,1.26%,1.81%
CN1CCC(n2cnc(-c3ccc(F)cc3)c2-c2ccnc(NCCO)n2)CC1,8.58%,1.49%,2.42%,-0.23%,4.59%,4.64%,0.88%,3.25%,3.2%,2.96%,1.8%,3.07%,9.14%,3.65%,4.78%,2.63%,3.28%,3.34%,2.39%,1.66%
Nc1ncnc2occ(-c3ccc(NC(=O)Nc4cc(C(F)(F)F)ccc4F)cc3)c12,4.68% and 3.35%,2.14% and -0.72%,1.27% and 0.12%,1.69% and 5.46%,35.4% and 26.1%,44.8% and 23.6%,97.2% and 75.5%,91.2% and 83.5%,96.1% and 81.2%,2.34% and 3.05%,24.3% and 15.7%,9.61% and 2.25%,46.5% and 31.6%,11.3% and 1.32%,10.7% and 0.73%,2.86% and 1.65%,13.2% and 8.78%,1.56% and -3.07%,1.62% and -3%,2.22% and -1.63%
